Source: PubChem (National Center for Advancing Translational Sciences (NCATS))
In the library only some 1.3% were active in any assay of this set; here they are far more common.
hERG WT inh – KCNH2 (human, wildtype) channel inhibition | Q12809 | U2OS, BacMam KCNH2, thallium flux FluxOr; active compounds read low | activity change, % at 1.84 µM | hit rate 0.37% among 340,000;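 active = maximum activity change below -70%; inconclusive = maximum activity change between -70% and -50%; inactive = maximum activity change above -50%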
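U2OS cells were transduced with wild-type KCNH2 virus (2.03 x 10^8 / mL) for 4 h at room temperature, then cultured overnight at 37 C. Thallium flux was read with FluxOr dye. Rate constants were normalized to DMSO controls.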
TRPV1 agonist – human TRPV1 agonism. Q8NER1. TRPV1-expressing cells, Fluo-8 calcium influx, agonist mode. activation, % at 8.33 µM. hit rate 0.19% among 320,000; in the data active = activation above about 80%; inconclusive = between about 30% and that limit
Target sequence (Q8NER1 whole entry, looked up): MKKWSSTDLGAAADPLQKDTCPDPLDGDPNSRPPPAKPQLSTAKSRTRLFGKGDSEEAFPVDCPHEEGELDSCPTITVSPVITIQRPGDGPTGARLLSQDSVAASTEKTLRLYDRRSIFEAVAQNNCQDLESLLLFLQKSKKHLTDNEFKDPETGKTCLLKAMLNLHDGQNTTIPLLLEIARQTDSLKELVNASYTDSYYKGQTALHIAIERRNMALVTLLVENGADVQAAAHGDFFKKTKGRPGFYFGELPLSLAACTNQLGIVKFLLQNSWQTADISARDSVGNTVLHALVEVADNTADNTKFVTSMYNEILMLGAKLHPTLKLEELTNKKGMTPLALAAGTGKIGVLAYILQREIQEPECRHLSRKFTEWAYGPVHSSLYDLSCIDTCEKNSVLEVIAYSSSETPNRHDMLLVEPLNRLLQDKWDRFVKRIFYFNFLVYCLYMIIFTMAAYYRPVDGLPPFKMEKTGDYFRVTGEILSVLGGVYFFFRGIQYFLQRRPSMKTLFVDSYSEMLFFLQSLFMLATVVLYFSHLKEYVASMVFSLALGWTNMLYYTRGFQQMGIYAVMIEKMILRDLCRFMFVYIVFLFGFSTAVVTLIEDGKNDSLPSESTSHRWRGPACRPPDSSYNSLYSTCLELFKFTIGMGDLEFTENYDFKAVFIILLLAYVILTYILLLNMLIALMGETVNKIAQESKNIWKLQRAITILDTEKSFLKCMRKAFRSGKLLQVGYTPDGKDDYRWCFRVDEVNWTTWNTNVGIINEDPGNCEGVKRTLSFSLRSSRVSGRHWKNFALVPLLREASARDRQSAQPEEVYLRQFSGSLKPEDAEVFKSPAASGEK
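Fluo-8 calcium influx in TRPV1-expressing cells, kinetic read (ex 480/em 520 nm). Compound added and read 3 min for agonist activity, followed by capsaicin at EC20 final and 2 min further read for enhancement.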
MBNL1-CUG inh – blocks human MBNL1 binding to CUG repeat RNA; Q9NR56; TR-FRET MBNL1-His/biotin-(CUG)12 binding, 665/545 ratio; Potency, µM (titrated, usually from 57.5 µM), usual class: inhibitors; hit rate 0.036% among 280,000; AID 2675; active = well fitted inhibition curve with a large enough effect in the signal ratio, with a control signal flat, not every such curve was filed as active; inconclusive = small, poorly fitted or top-dose-only effect, or effect the other way, or a change in a side signal; inactive = no such curve, though single readings can be large or run the other way; the % refers to the signal ratio
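His-tagged MBNL1 binding to biotinylated (CUG)12 RNA was measured by TR-FRET using terbium anti-His antibody (0.055 ng/ul final) and streptavidin-XL665 (5 nM final). Compounds were titrated 92 nM to 58 uM; 60 min at room temperature.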
TRPV1 PAM – human TRPV1 potentiation; Q8NER1; TRPV1-expressing cells, Fluo-8 calcium influx, capsaicin EC20 potentiation; potentiation, % at 8.33 µM; hit rate 0.02% among 320,000; in the data active = potentiation above about 80%; inconclusive = between about 30% and that limit
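Fluo-8 calcium influx in TRPV1-expressing cells, kinetic read (ex 480/em 520 nm). Compound added and read 3 min for agonist activity, followed by capsaicin at EC20 final and 2 min further read for enhancement.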
KCNH2 3.1 block – inhibitors of human KCNH2 3.1 potassium channel isoform | U2OS KCNH2 3.1, thallium flux FluxOr; active compounds read low | hit rate 0.95% among 340,000 | activity change, % (tested at about 1.8 µM);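 active = maximum activity change below -70%; inconclusive = maximum activity change from -70% to -50%; inactive = maximum activity change above -50%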;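 note: thallium influx rate constant from kinetic fluorescence after stimulation buffer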
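Thallium flux read-out: FluxOr dye with Red40 quencher in HBSS/HEPES, 45 min at RT. Rate constants from kinetic reads were normalized to positive and negative DMSO controls. Cells: U2OS virally expressing the 3.1 isoform.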
Numbers stand for hits; - = inactive; ? = inconclusive; . = no result shown.

SMILES	hERG WT inh	TRPV1 agonist	MBNL1-CUG inh	TRPV1 PAM	KCNH2 3.1 block
O=C(Nc1ccc(N2CCOCC2)c(S(=O)(=O)Nc2cc(Cl)ccc2Cl)c1)c1cccnc1	-	-	-	-	-
COc1cccc(-c2cc(C(=O)NC3CCCCC3)no2)c1	-	-	-	-	-
CCN(c1ccc(NC(=O)c2ccc(Cl)nc2)cc1)C(C)C	-	84	.	-	-
OCC[C@@H]1C[C@@H](O)[C@H](O)[C@@]2(OCc3ccccc32)O1	-	-	-	-	-
CC(SCc1ccccc1)C(=O)Nc1ccccc1F (configuration not stated)	-	-	-	-	-
O=C(Nc1ccnn1C1CCN(C/C=C/c2ccccc2)CC1)c1cccc(F)c1	-92.1	-	-	-	-98.9
Cc1cc(C)nc(SCc2ccc(Cl)cc2)n1	-	-	-	-	-
S=c1nc(COc2ccccc2)[nH]c2ccccc12	-90.7	-	-	-	-
CCOC(=O)CC/C(=N\NC(N)=O)c1ccc(OC)c(Cl)c1	-	-	.	-	-
O=C(Nc1ccnn1C1CCN(Cc2cccc(OCCO)c2)CC1)c1cccc(F)c1	-	-	-	-	-
COc1ccc(NS(=O)(=O)c2cc(NC(=O)c3ccc(C)s3)ccc2N2CCOCC2)cc1	-	88	-	-	-
S=C(NCCc1ccccc1)Nc1cccc2cnccc12	-	?	?	-	-
CCOC(=O)C1=C(C)NC(C)=C(C(=O)OCC)C1C(=O)OCC(=O)NC(C)c1ccccc1 (configuration not stated)	-104	-	.	-	-
COc1ccccc1-c1cn[nH]c1-c1ccc(O)cc1O	-	-	-	-	-116.2
CC(C)Oc1ccc(S(=O)(=O)N2CCOCC2)cc1NC(=O)Cc1c(F)cccc1Cl	-	?	.	-	-
Cc1ccc(CNC(=O)c2cc(-c3ccccc3)n(Cc3cc(C)no3)n2)cc1	-	-	.	-	-
O=C(NC1(Cc2ccccc2)CCN(CCCc2ccccc2)C1=O)c1ccccc1 (configuration not stated)	-	-	.	-	-
CCCCCC(O)(CCN1CCCCC1)c1ccc(OCC)cc1 (configuration not stated)	-99	-	-	-	-114
CCCOc1ccc(C2NC(=S)NC(C)=C2C(=O)c2ccccc2)cc1OC (configuration not stated)	-	-	-	-	-112
COc1ccc(-c2cnnc(N/N=C/C(C)=C/c3ccccc3)n2)cc1	.	-	-	-	.
COC(=O)[C@H]1[C@H]2C[C@@H]3c4[nH]c5cc(OC)ccc5c4CCN3C[C@H]2C[C@@H](OC(=O)/C=C/c2cc(OC)c(OC)c(OC)c2)[C@@H]1OC	-	-	.	-	-72.8
Cc1nc(N2CCOCC2)c2c(C)c(C(=O)Nc3ccccc3C(F)(F)F)sc2n1	-	91	-	-	-
COc1ccc(Nc2nc(C)nc3c2oc2ccccc23)cc1	-	98.2	-	-	-
Cc1cc(C)c2c(CN3CCN(C/C=C/c4ccccc4)CC3)cc(=O)oc2c1	-101	-	-	-	-87
N=c1c(C(=O)NCc2ccc3c(c2)OCO3)cc2c(=O)n3ccccc3nc2n1CC1CCCO1 (configuration not stated)	-	-	?	-	-
O=C(O)CCC(=O)N1CCc2c([nH]c3ccccc23)C1C(F)(F)F (configuration not stated)	-	-	-	-	-85
S=c1nc(Cc2ccccc2)[nH]c2ccccc12	-	?	?	-	-
Cc1ccc(S(=O)(=O)NCc2ccc(C(=O)N3CCN(c4ccc([N+](=O)[O-])cc4)CC3)cc2)cc1	-	-	?	-	-96.3
CC(C)Cn1c(CN2CCN(C)C(CCO)C2)nc2ccccc21 (configuration not stated)	-	-	-	?	-
O=C1CCN(CCc2ccccc2)CCN1[C@H](CSc1ccccc1)c1ccccc1	-134.2	-	-	-	-101.2
